We go through 78 compounds from PubChem BioAssay AID720650 (Broad Institute, 2013).

Molecules are shown by their SMILES. Unmarked numbers belong to inactive results. Calls of active or inactive are those of the source. No rule for the calls is given here.

The assay is described as follows: C difficile toxins, biochemical counterscreen, UDPG substrate absence, confirmatory dose response (AID 720650). The settings on record: series mostly up to 19.5 µM. (In general: A counterscreen serves to expose hits that act by an unwanted route or on another target.)

A word on the AC50: it is the midpoint of the concentration-response curve, whichever way the signal moves.

As to `Cc1ccc(NNC(=O)c2ccno2)c(C)c1`, the AC50 is 5.41 µM (active).

As to `Cc1ccc(-c2csc(NC(=O)/C=C/c3ccco3)c2C(=O)O)cc1`, the AC50 entry was “inactive”.

Take `CS(=O)(=O)N1CCc2cc(C(=O)Nc3ccc(O)cc3)ccc21`: the AC50 was 14.8 µM (active). Regarding `COc1ccccc1/C=C/c1onc(C)c1S(=O)(=O)N1CCC(C(=O)NC(C)C)CC1`, the AC50 result was “inactive”. To `COc1ccccc1C1=NNC(=NCc2ccccc2)SC1` belongs more than 39 µM. To `COC(=O)Cc1ccc(NC(=S)NCc2ccco2)cc1` belongs “inactive”.

As for `O=C(CC(c1ccccc1)c1ccccc1)Nc1ccc(O)cc1`, the AC50 is 13.4 µM (active).

As for `COCC(=O)N1CC[C@@H]2[C@H]1c1cc(-c3ccccc3)ccc1N(C)[C@H]2CO`, the AC50 was 6.54 µM (active).

Take `COc1ccc(CNC(=O)C2=CC(c3ccc(OC)c(OC)c3)=NS(=O)(=O)N2C)cc1`: the AC50 is more than 39 µM. To `CN(C)c1ccc(Cl)c(NC(N)=S)c1` belongs 19.2 µM (active). To `O=C(C[C@H]1C[C@H]2c3cc(NC(=O)c4ccc5c(c4)OCO5)ccc3O[C@H]2[C@@H](CO)O1)NCc1cccc(F)c1` belongs “inactive”. To `O=C(Nc1nnc(-c2ccco2)o1)C1CC1` belongs more than 39 µM; to `CC(=O)Nc1ccc(S(=O)(=O)Nc2nc3ccccc3nc2-n2ccc(=NC(=O)c3ccc(F)cc3)cc2)cc1`, “inactive”; to `COc1ccc(C(NC(C)=O)c2cc(Cl)c3cccnc3c2O)cc1` (stereo not drawn), “inactive”. `O=C(CCNC(=O)c1ccccc1Cl)N/N=C\c1ccc(O)cc1`: the AC50 is 15.8 µM (active). To `COC(=O)c1ccc(OC(=O)c2ccc(OC)cc2)c(OC)c1` belongs “inactive”; to `O=C(N[C@@H](Cc1c[nH]c2ccccc12)C(=O)O)C1CCN(S(=O)(=O)c2cccs2)CC1`, “inactive”; to `CCSc1nnc(NC(=O)C2CC2c2ccccc2)s1` (stereo not drawn), “inactive”. With `COCC(=O)N1CC[C@@H]2[C@H]1c1cc(-c3ccc(OC)cc3)ccc1N(C)[C@H]2CO`, the AC50 was 10.2 µM (active). For `COc1ccc(N2CCN(CCNC(=O)Nc3cc(Cl)ccc3OC)CC2)cc1` the value was “inactive”. In the case of `Cn1c(=O)[nH]c(=O)c2c1[nH]c(=S)n2Cc1ccc(Cl)cc1`, the AC50 was more than 39 µM.

`CC(=O)Nc1cccc(NC(=O)c2ccc(Br)cc2)c1`: the AC50 entry is “inactive”. For `COCCNc1cc(N)c([N+](=O)[O-])cc1[N+](=O)[O-]` the value was “inactive”; for `COc1ccc(C2=NS(=O)(=O)N(C)C(C(=O)N(C)Cc3ccccc3)=C2)cc1OC`, “inactive”. To `O=C(CNS(=O)(=O)c1ccccc1)N/N=C/c1ccc(O)cc1` belongs 14.9 µM (active); to `Cc1ccc(C(=O)NC(=S)NNC(=O)CC#N)cc1`, 5.73 µM (active); to `COc1ccccc1Nc1nnc(SCc2cc(=O)n3ccsc3n2)s1`, more than 39 µM.

In the case of `Cc1ccc(CN2C(=O)CN=C(c3ccccc3)c3ccccc32)cc1`, the AC50 result is “inactive”. To `COc1ccc2cc3c(nc2c1)OCC3` belongs “inactive”; to `N#Cc1ccc(C(=O)N/N=C/c2cn(CC(=O)O)c3ccccc23)c(F)c1`, “inactive”. For `COc1ccc(CCNC(=O)CCCn2nc(C)n3ccnc3c2=O)cc1OC` the value was “inactive”; for `O=c1onc(-c2ccccc2)n1Cc1ccc([N+](=O)[O-])cc1`, “inactive”; for `COc1ccc(CC(=O)NNC(=S)NC(=O)c2cccnc2)cc1`, “inactive”.

Turning to `O=C(N/N=C/c1ccccn1)c1ccc([N+](=O)[O-])cc1Cl`, the AC50 result is “inactive”. To `Cc1ccc(C2=NS(=O)(=O)N(C)C(C(=O)NCc3ccc(F)cc3)=C2)cc1` belongs “inactive”; to `Cc1ccc(S(=O)(=O)N2CCC(C(=O)OCC(=O)NCCc3ccccc3)CC2)cc1C`, “inactive”; to `C/C(=N\Nc1ccc([N+](=O)[O-])cc1)c1cccc(N)c1`, 1.42 µM (active).

Consider `Cc1[nH]nc(-c2ccc(O)cc2O)c1Oc1ccccc1`, for which the AC50 was 14.6 µM (active).

For the compound `CC1CCC/C(=C\c2ccc(O)cc2)C1=O` (stereo not drawn), the AC50 was 7.48 µM (active). To `Cc1cccc(/C=C/c2onc(C)c2S(=O)(=O)N2CCC(C(=O)N3CCCCC3)CC2)c1` belongs “inactive”; to `O=C(Nc1ccc(O)cc1)/C(=C/c1ccco1)NC(=O)c1ccccc1`, 14.7 µM (active). In the case of `COc1ccc(CNC(=O)c2cc3c(s2)CN(Cc2ccccc2)C3)cc1`, the AC50 result is “inactive”. For `CCCCn1c(N)c(N(CC)C(=O)c2cccs2)c(=O)[nH]c1=O` the value was more than 39 µM; for `O=[N+]([O-])c1ccc(/C=C/c2ccc3ccccc3n2)cc1`, “inactive”. To `CC(C)(C)c1cc(Cl)c(O)c(NC(=S)NC(=O)c2cccnc2)c1` belongs “inactive”; to `CNC(=O)C1CCN(S(=O)(=O)c2c(C)noc2/C=C/c2cccc(C)c2)CC1`, “inactive”. To `CC(C)NC(=O)N1CC[C@@H]2[C@H]1c1cc(-c3ccccc3)ccc1N(C)[C@H]2CO` belongs 5.77 µM (active). Turning to `CC(=O)N(C)C[C@@H]1Oc2cc(/C=C/c3ccccc3)ccc2S(=O)(=O)N([C@H](C)CO)C[C@@H]1C`, the AC50 is more than 39 µM.

Turning to `C=CCn1c(C)cc(C(=O)COC(=O)CCc2cc(OC)c(OC)c(OC)c2)c1C`, the AC50 result is “inactive”. For `Cc1ccc(-c2cc(C(=O)NNC(=O)c3csc(N4CCOCC4)n3)c3ccccc3n2)cc1` the value was “inactive”. For `COC1=C/C(=C/c2c(N)n3nc(CC(=O)N4CCOCC4)sc3nc2=O)C=CC1=O` the value was “inactive”. To `COc1ccc(/C=C2\CCC(C3CCCC3)C2=O)cc1` (stereo not drawn) belongs “inactive”; to `O=c1[nH][nH]c(=O)c2c1[nH]c(=S)n2Cc1ccccc1`, “inactive”. Turning to `Cc1cccc(-c2n[nH]c(=S)n2/N=C/C=C/c2ccco2)c1`, the AC50 result was “inactive”. Take `CCC(=O)Nc1ccc2c(c1)OC[C@H](C)N(C(=O)NC(C)C)C[C@@H](C)[C@@H](OC)CN(C)C2=O`: the AC50 entry is “inactive”. To `Cc1c(C(=O)c2ccccc2)c2ccccn2c1CCc1ccccn1` belongs “inactive”; to `S=c1nc(-c2ccc(Cl)cc2)[nH][nH]1`, 3.22 µM (active); to `Cc1noc(/C=C/c2ccccc2F)c1S(=O)(=O)N1CCC(C(=O)N2CCN(C)CC2)CC1`, “inactive”. In the case of `COCCN(C(=O)C(C)C)c1nnc(-c2ccc(C(C)(C)C)cc2)s1`, the AC50 result is “inactive”. For `O=C(OCC(=O)N1CCCCC1)c1ccccc1SCC(=O)N1CCCCC1` the value was “inactive”. For `COCc1c(Br)c(C)nc(OCC(=O)N/N=C/c2ccc(C)o2)c1C#N` the value was “inactive”; for `COc1ccc(C2=NS(=O)(=O)N(C)C(C(=O)NCc3ccc4c(c3)OCO4)=C2)cc1`, “inactive”; for `Cc1c(O)ccc(NC(=O)/C=C/c2ccccc2)c1C`, more than 39 µM. For `CC1CCN(CCCn2c(=S)[nH]c3c(sc4ccccc43)c2=O)CC1` the value was more than 39 µM; for `O=C(c1ccccc1)c1coc2ccc(O)c(Cl)c12`, 12.7 µM (active); for `CCc1ccc(NC(=O)C2=CC(c3ccc(OC)cc3)=NS(=O)(=O)N2C)cc1`, “inactive”. Turning to `COc1ccc(NC(=O)c2cc(S(=O)(=O)N3CCc4ccccc43)cn2C)cc1OC`, the AC50 entry is “inactive”. On to `Oc1ccc(-c2cn3ccccc3n2)cc1`, for which the AC50 is 4.42 µM (active). Take `CC(C)(Oc1ccc(Cl)cc1)C(=O)NC1CC1`: the AC50 result is “inactive”. Regarding `CNC(=O)C[C@@H]1CC[C@@H]2[C@H](COc3ccc(NS(=O)(=O)c4ccccc4C)cc3C(=O)N2C)O1`, the AC50 entry is “inactive”. To `COc1cc(/C=C/C(=O)OCC(=O)Nc2ccc(S(N)(=O)=O)cc2)ccc1O` belongs “inactive”. Turning to `O=c1oc(-c2ccc(Br)cc2)nc2ccccc12`, the AC50 result was “inactive”.

On to `O=C(NCCc1ccc(Cl)cc1)C1CCN(S(=O)(=O)c2ccc(Br)s2)CC1`, for which the AC50 entry is “inactive”. For `O=C1OCC/C1=C\c1ccc(O)cc1` the value was 9.75 µM (active); for `C/C(CCc1ccccc1)=N\NC(=O)C1C2CCCCC21` (stereo not drawn), “inactive”. For `COc1ccc2[nH]c3c(=O)n(CCCCC(=O)NCCN4CCCC4)c(=S)[nH]c3c2c1` the value was 18.5 µM (active). For `Cc1cccc(/C=C/c2onc(C)c2S(=O)(=O)N2CCC(C(=O)N3CCCCCC3)CC2)c1` the value was “inactive”; for `O=P1(Oc2ccccc2)OCCCS1` (stereo not drawn), “inactive”.
